Holding throughout (test): yeast three-hybrid, YBZ-1, SC-Leu-His + 0.5 mM 3-AT, 4 days
Holding throughout (details): tags: N-Gal4 AD-HA kept; label: inside an RPR1-promoter hybrid RNA with tandem MS2 sites; ssRNA

The target in one experiment is PUM1 PUF domain R3-FIA (Homo sapiens, UniProt Q14671 828-1176, C935F;R936I;Q939A). In short, it runs like this:
(§1)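 Repeat regions from input (SC-Leu) and selection (SC-Leu-His + 0.5 mM 3-AT) plates were PCR-amplified and Illumina-sequenced after four days of growth. The cells were strain YBZ-1 with a LexA–MS2 coat fusion and a HIS3 reporter, co-expressing Pumilio-1 PUF domain libraries and matching RNA elements from a centromeric plasmid. The interaction score is the log change in variant frequency from input to selection, taken in log2 with a pseudocount of 1 for absent variants.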

The next experiment has as its target PUM1 PUF domain R3-GWS (Homo sapiens, UniProt Q14671 828-1176, C935G;R936W;Q939S). In short, it runs like this:
as §1

The target in the next experiment is PUM1 PUF domain R4-HNA (Homo sapiens, UniProt Q14671 828-1176, N971H;H972N;Q975A). In short, it runs like this:
as §1

Another experiment addresses PUM1 PUF domain R5-KLT (Homo sapiens, UniProt Q14671 828-1176, C1007K;R1008L;Q1011T). A digest of the protocol: as §1
The target of another experiment is PUM1 PUF domain R5-RCS (Homo sapiens, UniProt Q14671 828-1176, C1007R;R1008C;Q1011S). In short, it runs like this: as §1
In another experiment the target is PUM1 PUF domain R5-RCG (Homo sapiens, UniProt Q14671 828-1176, C1007R;R1008C;Q1011G). A digest of the protocol: as §1
Another experiment has as its target PUM1 PUF domain R5-RMM (Homo sapiens, UniProt Q14671 828-1176, C1007R;R1008M;Q1011M). In short, it runs like this: as §1
The target in a further experiment is PUM1 PUF domain R1-TTR (Homo sapiens, UniProt Q14671 828-1176, S863T;R864T;Q867R). In short, it runs like this:
as §1

Another experiment addresses T1, PUM1 PUF domain R6-VFV (Homo sapiens, UniProt Q14671 828-1176, N1043V;Y1044F;Q1047V).
T1 sequence: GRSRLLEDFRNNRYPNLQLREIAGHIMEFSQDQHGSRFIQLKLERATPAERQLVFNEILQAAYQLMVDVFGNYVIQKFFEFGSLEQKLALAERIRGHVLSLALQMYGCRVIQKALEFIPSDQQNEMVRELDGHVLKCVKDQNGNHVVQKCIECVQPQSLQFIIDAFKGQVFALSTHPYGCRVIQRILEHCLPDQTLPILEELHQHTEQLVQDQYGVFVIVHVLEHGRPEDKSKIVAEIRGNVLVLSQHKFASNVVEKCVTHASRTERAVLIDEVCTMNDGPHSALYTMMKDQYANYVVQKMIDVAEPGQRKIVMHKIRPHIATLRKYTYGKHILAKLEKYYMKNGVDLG
In short, it runs like this: as §1

The target in another experiment is PUM1 PUF domain R3-DYV (Homo sapiens, UniProt Q14671 828-1176, C935D;R936Y;Q939V). In short, it runs like this: as §1
Another experiment concerns the target T2, PUM1 PUF domain R6-KWT (Homo sapiens, UniProt Q14671 828-1176, N1043K;Y1044W;Q1047T).
T2 sequence: T1 sequence with V216K, F217W, V220T
A digest of the protocol:
as §1

For a further experiment, the target named is PUM1 PUF domain R5-DHI (Homo sapiens, UniProt Q14671 828-1176, C1007D;R1008H;Q1011I). A digest of the protocol: as §1
The next experiment addresses PUM1 PUF domain R5-NSC (Homo sapiens, UniProt Q14671 828-1176, C1007N;R1008S;Q1011C). A digest of the protocol:
as §1

A further experiment addresses PUM1 PUF domain R5-PHL (Homo sapiens, UniProt Q14671 828-1176, C1007P;R1008H;Q1011L). A digest of the protocol:
as §1

A further experiment concerns the target PUM1 PUF domain R8-AHR (Homo sapiens, UniProt Q14671 828-1176, N1122A;Y1123H;Q1126R). In short, it runs like this: as §1
The target in the next experiment is PUM1 PUF domain R8-HWD (Homo sapiens, UniProt Q14671 828-1176, N1122H;Y1123W;Q1126D). In short, it runs like this:
as §1

A further experiment has as its target PUM1 PUF domain R8-RHS (Homo sapiens, UniProt Q14671 828-1176, N1122R;Y1123H;Q1126S). In short, it runs like this: as §1
The next experiment concerns the target T3, PUM1 PUF domain R6-WYR (Homo sapiens, UniProt Q14671 828-1176, N1043W;Q1047R).
T3 sequence: T1 sequence with V216W, F217Y, V220R
A digest of the protocol:
as §1

A further experiment has as its target PUM1 PUF domain R2-CGI (Homo sapiens, UniProt Q14671 828-1176, N899C;Y900G;Q903I). A digest of the protocol: as §1
The target in another experiment is T4, PUM1 PUF domain R6-RYL (Homo sapiens, UniProt Q14671 828-1176, N1043R;Q1047L).
T4 sequence: T1 sequence with V216R, F217Y, V220L
In short, it runs like this:
as §1

Residue numbers refer to the chain shown, from its start.

On to “GGCUAGAACUAGUGGAUCCCCCGGCGCCCGGCGGCUCGAGCCCGGGUAAGUGUAAGUAGUCUGCAUGCCGCCGGGCGCCAUGCCUGCAGGUCGACUCUAGAAAACAUG”, for which the binding signal is 3.2 log2 enrichment (interaction score) in the experiment with PUM1 PUF domain R3-FIA and 1.75 log2 enrichment (interaction score) with PUM1 PUF domain R3-GWS.
Turning to “GGCUAGAACUAGUGGAUCCCCCGGCGCCCGGCGGCUCGAGCCCGGGUAAGUGUAUAUAGUCUGCAUGCCGCCGGGCGCCAUGCCUGCAGGUCGACUCUAGAAAACAUG”, in the experiment with PUM1 PUF domain R4-HNA, the binding signal is 4.72 log2 enrichment (interaction score).
With “GGCUAGAACUAGUGGAUCCCCCGGCGCCCGGCGGCUCGAGCCCGGGUAAGUGUCAAUAGUCUGCAUGCCGCCGGGCGCCAUGCCUGCAGGUCGACUCUAGAAAACAUG”, the binding signal with PUM1 PUF domain R5-KLT was 2.35 log2 enrichment (interaction score); in the experiment with PUM1 PUF domain R5-RCS, 3.59 log2 enrichment (interaction score); with PUM1 PUF domain R5-RCG, 3 log2 enrichment (interaction score); with PUM1 PUF domain R5-RMM, 2.73 log2 enrichment (interaction score).
In the case of “GGCUAGAACUAGUGGAUCCCCCGGCGCCCGGCGGCUCGAGCCCGGGUAAGUGUAAAUCGUCUGCAUGCCGCCGGGCGCCAUGCCUGCAGGUCGACUCUAGAAAACAUG”, in the experiment with PUM1 PUF domain R1-TTR, the binding signal was 4.01 log2 enrichment (interaction score).
As for “GGCUAGAACUAGUGGAUCCCCCGGCGCCCGGCGGCUCGAGCCCGGGUAAGUGUACAUAGUCUGCAUGCCGCCGGGCGCCAUGCCUGCAGGUCGACUCUAGAAAACAUG”, the binding signal with PUM1 PUF domain R4-HNA is 2.26 log2 enrichment (interaction score).
As for “GGCUAGAACUAGUGGAUCCCCCGGCGCCCGGCGGCUCGAGCCCGGGUAAGUGAAAAUAGUCUGCAUGCCGCCGGGCGCCAUGCCUGCAGGUCGACUCUAGAAAACAUG”, the binding signal with PUM1 PUF domain R6-VFV is 5.24 log2 enrichment (interaction score).
In the case of “GGCUAGAACUAGUGGAUCCCCCGGCGCCCGGCGGCUCGAGCCCGGGUAAGUGUAAUUAGUCUGCAUGCCGCCGGGCGCCAUGCCUGCAGGUCGACUCUAGAAAACAUG”, the binding signal in the experiment with PUM1 PUF domain R3-DYV is 3.08 log2 enrichment (interaction score); in the experiment with PUM1 PUF domain R3-GWS it was 1.22 log2 enrichment (interaction score).
As to “GGCUAGAACUAGUGGAUCCCCCGGCGCCCGGCGGCUCGAGCCCGGGUAAGUGCAAAUAGUCUGCAUGCCGCCGGGCGCCAUGCCUGCAGGUCGACUCUAGAAAACAUG”, the binding signal with PUM1 PUF domain R6-KWT was 3.77 log2 enrichment (interaction score).
With “GGCUAGAACUAGUGGAUCCCCCGGCGCCCGGCGGCUCGAGCCCGGGUAAGUGUUAAUAGUCUGCAUGCCGCCGGGCGCCAUGCCUGCAGGUCGACUCUAGAAAACAUG”, the binding signal with PUM1 PUF domain R5-RCS was 2.74 log2 enrichment (interaction score); with PUM1 PUF domain R5-DHI it was 4.16 log2 enrichment (interaction score); in the experiment with PUM1 PUF domain R5-RCG, 3.29 log2 enrichment (interaction score); with PUM1 PUF domain R5-NSC, 4.07 log2 enrichment (interaction score); with PUM1 PUF domain R5-PHL it was 4.46 log2 enrichment (interaction score).
In the case of “GGCUAGAACUAGUGGAUCCCCCGGCGCCCGGCGGCUCGAGCCCGGGUAAGUGUAAAUGGUCUGCAUGCCGCCGGGCGCCAUGCCUGCAGGUCGACUCUAGAAAACAUG”, the binding signal with PUM1 PUF domain R1-TTR is 2.5 log2 enrichment (interaction score).
On to “GGCUAGAACUAGUGGAUCCCCCGGCGCCCGGCGGCUCGAGCCCGGGUAAGCGUAAAUAGUCUGCAUGCCGCCGGGCGCCAUGCCUGCAGGUCGACUCUAGAAAACAUG”, for which the figures for the binding signal with PUM1 PUF domain R8-AHR, in the experiment with PUM1 PUF domain R8-HWD and in the experiment with PUM1 PUF domain R8-RHS were 3.45 log2 enrichment (interaction score), 4.23 log2 enrichment (interaction score) and 4.15 log2 enrichment (interaction score), respectively.
For “GGCUAGAACUAGUGGAUCCCCCGGCGCCCGGCGGCUCGAGCCCGGGUAAGUGUAAAUAGUCUGCAUGCCGCCGGGCGCCAUGCCUGCAGGUCGACUCUAGAAAACAUG”, the binding signal with PUM1 PUF domain R6-VFV was 1.55 log2 enrichment (interaction score); with PUM1 PUF domain R3-DYV, 5.65 log2 enrichment (interaction score); in the experiment with PUM1 PUF domain R6-WYR, 5.27 log2 enrichment (interaction score); with PUM1 PUF domain R3-GWS it was 5.13 log2 enrichment (interaction score); with PUM1 PUF domain R2-CGI it was 2.59 log2 enrichment (interaction score); in the experiment with PUM1 PUF domain R6-RYL, 2.68 log2 enrichment (interaction score). The results for the binding signal with PUM1 PUF domain R5-PHL and with PUM1 PUF domain R8-RHS were 4.35 log2 enrichment (interaction score) and 3.91 log2 enrichment (interaction score), respectively.

(Values after article PMC8384837, “Expanding the binding specificity for RNA recognition by a PUF domain”.)
